GDH-TPI inh: GDH-TPI coupled enzyme inhibition counter-screen; inhibition, % at 4.8 µM; GDH-TPI coupled enzyme counterscreen, NADH absorbance; AID 588335; 360,000 compounds, 1.2% hits; in the data active = inhibition above about 30%
BJeLR lethal: kills HRASV12-expressing BJeLR cells. 300,000 compounds, 0.17% hits. BJeLR (HRASV12) viability, CellTiter-Glo ATP luminescence, 48 h. inhibition, % (test concentration not listed); in the data active = inhibition above about 50%
PfHsp40 yeast: restores yeast growth despite PfHsp40 toxicity. S. cerevisiae expressing PfHsp40, growth rescue, ATP luminescence. growth rescue, % at 12.5 µM. 340,000 compounds, 0.68% hits. AID 504582; in the data active = growth rescue above about 28%, passing the limit was not always enough;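 also: yeast W303a lacking pdr1 and pdr3 grown in galactose medium; growth measured after three days at 30 °C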
PrPC TRFRET: inhibitors of human cell surface prion protein PrPC. P04156. TR-FRET read-out. inhibition, % at 13.8 µM. 370,000 compounds, 0.43% hits. AID 720596; in the data active = inhibition above about 24%
FBA Mtb inh: inhibitors of M. tuberculosis fructose-bisphosphate aldolase; P9WQA3; purified M. tuberculosis FBA, fluorescence read-out; inhibition, % at 1 µM; 360,000 compounds, 2.3% hits; AID 588726; in the data active = inhibition above about 27%
Target sequence (P9WQA3 whole entry, looked up): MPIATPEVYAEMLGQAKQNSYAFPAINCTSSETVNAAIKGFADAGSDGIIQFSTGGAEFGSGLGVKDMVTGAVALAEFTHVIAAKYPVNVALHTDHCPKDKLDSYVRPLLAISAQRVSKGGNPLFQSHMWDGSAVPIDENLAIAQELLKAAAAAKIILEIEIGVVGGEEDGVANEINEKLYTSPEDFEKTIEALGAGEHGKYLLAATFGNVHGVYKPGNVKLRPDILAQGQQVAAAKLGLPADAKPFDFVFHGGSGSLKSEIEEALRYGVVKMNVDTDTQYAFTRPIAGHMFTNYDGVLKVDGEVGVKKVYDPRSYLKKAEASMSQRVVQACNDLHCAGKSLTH
PrP UTR inh: inhibition of PrP 5' UTR reporter expression | cell-based PrP 5' UTR mRNA reporter, plate reader | inhibition, % (concentration not given with the values) | 340,000 compounds, 0.35% hits | AID 488862; in the data active = inhibition above about 52%
A number is an active result; 0 = inactive; ? = inconclusive; - = not tested or not shown; + = active, no number. Sampled rows, rich in hits. Any-hit rate of the full collection: about 4.5%.

SMILES	GDH-TPI inh	BJeLR lethal	PfHsp40 yeast	PrPC TRFRET	FBA Mtb inh	PrP UTR inh
COP(=O)(OC)c1nc(-c2cccc3ccccc23)oc1N1CCOCC1	0	0	0	0	+	0
COc1cc(/C=C(/C#N)C(=O)NCc2ccccc2)cc(OC)c1OC	50.0	0	0	0	0	0
CC[C@@H](CCCCCC#N)CCC(=O)N(c1ccccc1)c1ccccc1	-	-	-	0	-	-
Cc1cc2c(c(=O)n1C)C(Cc1ccccc1)C(C#N)=C(N)O2 (stereo unspecified)	0	0	?	0	0	0
Nc1ccc2nc(-c3cccc(-c4nc5ccc(N)cc5[nH]4)n3)[nH]c2c1	0	0	0	0	0	0
Cc1ccnc(N/C=C(/NC(=O)c2ccccc2)C(=O)N/N=C\c2ccc(Cl)cc2)n1	91	0	0	0	0	0
C[C@H](NS(=O)(=O)c1ccc([N+](=O)[O-])cc1)C(=O)NCCNC(=O)[C@@H](C)NS(=O)(=O)c1ccc([N+](=O)[O-])cc1	-	-	-	0	-	-
N#C/C(=C\C=C\c1ccccc1)C(=O)NCc1cccnc1	31.1	0	0	0	0	0
COc1ccc(S[C@]2(C(=O)N3CCCC3)CC(=O)N(C(=O)/C=C/c3ccccc3)[C@@H]2c2ccc(OC)cc2)cc1	-	-	-	0	-	-
CC(C)CNC(=O)/C(C#N)=C1\N=C(NC(=O)c2ccco2)c2ccccc21	0	0	0	0	0	0
CC(c1nccs1)N(C)c1nc2nonc2nc1N(C)C (stereo unspecified)	0	0	0	0	0	0
CCn1c(=O)c2cc(C(=O)N3CCOCC3)sc2c2ccccc21	0	0	0	0	0	0
N#Cc1nc(Cc2cccc3ccccc23)oc1NCCN1CCCCC1	0	0	0	0	0	0
CN1[C@H](Cc2ccccc2)COc2cccc(N3CCCC3)c2S1(=O)=O	-	-	-	0	-	-
O=S(=O)(c1ccccc1)N1N=C(c2ccccc2)CC1c1ccccc1 (stereo unspecified)	0	-	0	0	0	0
COc1ccc(S(=O)(=O)Nc2ccc3ccccc3c2)cc1C	0	0	31	0	0	0
Cc1cccc(NC(=O)c2cc([N+](=O)[O-])ccc2Cl)c1O	0	0	0	0	0	0
O=c1c(-c2c(O)cc(O)c3c(=O)cc(-c4ccc(O)cc4)oc23)c(-c2ccc(O)cc2)oc2cc(O)cc(O)c12	0	-	104.8	0	0	0
O=C(COc1coc(CN2CCc3ccccc32)cc1=O)Nc1ccccc1	0	0	0	0	0	0
CC(=O)Nc1nc2ncccn2c1-c1ccc(F)c(F)c1	-	-	-	0	-	-
CCCCCNc1ncnc2c(C)[nH]nc12	-	-	-	0	0	-
O=C(Nc1ccc(C(=O)O)cc1)/C(=C\c1ccco1)NC(=O)c1ccc(Br)cc1	40.2	-	-	0	0	-
Cc1c(/C=C(\C#N)C(=O)NCc2ccccc2)cc(C#N)n1C	34.9	0	0	0	0	0
Cc1nn(-c2ccccc2)c2sc(C(=O)NCc3ccc(F)cc3)cc12	-	-	-	0	-	-
O=c1/c(=C/c2ccco2)sc2n1CN(c1cccc(Br)c1)CN=2	38.2	0	0	0	0	0
SMILES	GDH-TPI inh	BJeLR lethal	PfHsp40 yeast	PrPC TRFRET	FBA Mtb inh	PrP UTR inh
CCn1c(O)c(/C=N/NC(=O)c2ccncc2)c(=O)[nH]c1=S	0	0	0	0	0	0
Cn1c(NC(=O)c2ccccc2F)c(-c2cccs2)c(=O)c2ccccc21	43	0	0	0	0	0
N/C(=N\N=C\c1ccco1)SC1CC(=O)N(c2ccc(C(=O)O)cc2)C1=O (stereo unspecified)	45.0	0	0	0	0	0
Cc1ccnc(NC(=O)COc2ccc3c(c2)CCC3)c1	0	0	0	0	0	0
CN1CCc2c(sc3nc(SCC(=O)N4CCCCC4)n(-c4ccccc4)c(=O)c23)C1	39	0	0	0	0	0
CN(C)c1ccc(/C=C2\CCC/C(=C\c3ccccc3)C2=O)cc1	0	0	0	0	0	0
O=C(CSc1ccccn1)N1CCc2ccccc21	0	0	72.1	0	0	0
CCOC(=O)C(=CNc1ccc(Oc2cccnc2)nc1)C(=O)OCC	35.6	0	0	0	0	0
CCOCCCn1c(=N)c(C(=O)NCCN2CCOCC2)cc2c(=O)n3cccc(C)c3nc21	0	-	0	0	185	0
N#C/C(=C(/O)CN1CCOCC1)c1nc(-c2ccccc2)cs1	0	0	0	0	0	0
O=C(Nc1cccc(-c2nc3ccccc3[nH]2)c1)c1ccco1	0	0	0	0	0	0
C#CCOCCOCCOCCNc1nc(N2CCN(C(=O)CCCCCCCCCCNC(=O)[C@H]([C@@H](C)CC)n3cc(CCCCCN)nn3)CC2)nc(N2CCN(C(=O)CCCCCCCCCCNC(=O)[C@H]([C@@H](C)CC)n3cc(CCCCN=C(N)N)nn3)CC2)n1	0	-	69	-	0	0
Nc1ccccc1-c1nc2ccccc2[nH]1	0	0	0	0	+	0
CC(=O)c1ccc(N2CCN(S(=O)(=O)c3c(C)[nH]c(C)c3C(=O)N3CCCCC3)CC2)cc1	34.5	0	0	0	0	0
CN(C)S(=O)(=O)c1ccc(NC=O)cc1	0	0	0	0	0	0
CCOc1ccc2oc(C(=O)OCC(=O)NC3CCCCC3)c(C)c2c1	0	-	0	0	0	0
Fc1ccc(Nc2nnc(C(F)(F)F)s2)cc1Cl	0	0	149	0	0	0
COCCCNC(=O)Cn1cc(/C=C(\C#N)C(=O)NC2CCCC2)c2ccccc21	33	0	0	0	0	0
CC(C)c1ccc(/C=C2\SC(N3CCOCC3)=NC2=O)cc1	32	0	0	0	0	0
Cc1ccc(-c2cc(C(=O)NN=Cc3cccc(Oc4ccccc4)c3)[nH]n2)cc1C	-	-	-	0	-	-
C=CCNc1sc(C(=O)C(C)(C)C)c(N)c1C#N	40	0	0	0	0	0
COc1ccc(CN(C)C(=O)C2CSC3(C)CCC(=O)N23)cc1OC (stereo unspecified)	0	-	0	0	0	0
COc1ccc(CN(CCN2CCOCC2)C(=O)c2ccc(F)cc2F)cc1OC	-	-	-	0	-	-
CCc1nc(Nc2ccc3c(c2)OCO3)c2oc3ccccc3c2n1	0	0	0	0	0	0
COc1cc(/C=N/NC(=O)C(=O)NCc2ccco2)ccc1O	32	0	0	0	0	0
SMILES	GDH-TPI inh	BJeLR lethal	PfHsp40 yeast	PrPC TRFRET	FBA Mtb inh	PrP UTR inh
Cc1ccnc(SCc2cc(=O)c(OC(=O)c3ccc(S(=O)(=O)N(C)C)cc3)co2)n1	0	0	88.2	0	0	0
CCN1CCCC1CNC(=O)c1ccc2c(c1)NC(=O)/C(=C\c1ccc(OC)c(OC)c1)S2 (stereo unspecified)	31.3	0	0	0	0	0
O=C(C=Cc1cccc(O)c1)c1ccccc1O	0	-	383	0	0	0
CCCCOCCCNC(=O)C[C@H]1C(=O)N(CCCOC)C2=CCCCC[C@]21C(=O)OC	-	-	-	0	-	-
CCCc1cc(=O)oc2cc(C)cc(OCC(=O)Nc3ccc(S(N)(=O)=O)cc3)c12	0	0	0	0	0	0
CNC(=O)N(O)C1N(/N=C/c2ccccc2O)C(=S)SC1(C)C (stereo unspecified)	36.1	0	0	0	0	0
CSc1cc(-c2ccccc2)[nH]c(=O)c1C#N	0	0	0	0	34.2	0
